Reference: the supplement of paper PMC10849652
About 8,800 targets were measured; listed, in parts, are those with a hit and a random draw of the rest. About 0.5% of all pairs of compound and target were hits.

Columns and labels:
Test in all cases: log2 fold change, soluble protein after heating vs DMSO (PISA); higher = thermal stabilisation; K562 lysate, 10 uM; active = over 0.2 and 3.5 SD of the protein, either way, in both replicates (recomputed)
[1] = compound: C1=CC=C(C=C1)[C@H](COC2=CC3=C(C=C2)NC(=O)N3)NC(=O)C4=CC=CN(C4=O)CC5=CC(=C(C=C5)F)F
How it was run: (§1)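 Thermal stability, expressed as log-two fold change relative to solvent controls, is given from duplicates. Crude K562 extract in PBS pH 7.4 with 1 mM MgCl2, at 1 mg/mL protein, was treated with 10 μM compound for 30 min and heated in aliquots for 3 min across 48°C-58°C. After pooling, adjustment to 0.5% NP-40 at 4°C and centrifugation at 21,000xg for 90 min, supernatant protein was measured by TMTpro 16plex LC-MS/MS with channel sums equalised.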

[2] = compound: CC1=C(SC2=C1C(=N[C@H](C3=NN=C(N32)C)CC(=O)N)C4=CC=C(C=C4)Cl)C
How it was run: as §1

[3] = compound: CC1=C2C(=CC=C1)N=C(N(C2=O)C3=CC=CC=C3C)CN4C=NC5=C(N=CN=C54)N
How it was run: as §1

[4] = compound: c1ccc([C@@H]2C[C@H]2NC2CCNCC2)cc1
How it was run: as §1

[5] = compound: Cc1sc2c(c1C)C(c1ccc(Cl)cc1)=N[C@@H](CC(=O)OC(C)(C)C)c1nnc(C)n1-2
How it was run: as §1

Measured: log2 fold change

PRKD3 (UniProt O94806)
UniProt O94806, sequence (O94806 whole entry, looked up): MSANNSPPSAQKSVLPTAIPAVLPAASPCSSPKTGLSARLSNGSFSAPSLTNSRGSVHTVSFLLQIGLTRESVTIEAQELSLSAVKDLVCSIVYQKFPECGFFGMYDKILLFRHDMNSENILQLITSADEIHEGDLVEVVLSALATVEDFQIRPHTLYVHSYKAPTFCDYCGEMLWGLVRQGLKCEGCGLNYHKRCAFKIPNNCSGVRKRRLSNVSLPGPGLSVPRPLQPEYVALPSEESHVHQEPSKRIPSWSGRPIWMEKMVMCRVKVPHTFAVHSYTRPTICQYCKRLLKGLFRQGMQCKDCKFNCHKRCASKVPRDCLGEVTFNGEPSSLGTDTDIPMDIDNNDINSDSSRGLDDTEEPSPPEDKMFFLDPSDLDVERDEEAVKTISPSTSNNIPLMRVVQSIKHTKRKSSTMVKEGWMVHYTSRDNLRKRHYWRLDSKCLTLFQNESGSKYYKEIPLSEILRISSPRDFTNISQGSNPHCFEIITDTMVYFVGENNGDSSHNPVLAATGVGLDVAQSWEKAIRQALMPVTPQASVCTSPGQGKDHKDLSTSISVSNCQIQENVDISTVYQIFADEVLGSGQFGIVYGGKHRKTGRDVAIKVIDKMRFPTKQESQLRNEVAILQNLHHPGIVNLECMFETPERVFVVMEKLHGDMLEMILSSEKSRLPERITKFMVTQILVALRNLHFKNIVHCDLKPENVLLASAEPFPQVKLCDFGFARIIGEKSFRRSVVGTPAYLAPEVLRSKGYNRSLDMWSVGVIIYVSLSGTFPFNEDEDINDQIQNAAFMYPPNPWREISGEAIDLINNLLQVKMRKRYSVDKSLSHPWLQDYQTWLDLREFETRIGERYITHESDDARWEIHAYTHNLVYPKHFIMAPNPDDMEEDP
inactive: [1] 0.035 | [2] 0 | [3] 0.206 | [4] -0.386

PPIE (UniProt Q9UNP9)
UniProt Q9UNP9, sequence (Q9UNP9 whole entry, looked up): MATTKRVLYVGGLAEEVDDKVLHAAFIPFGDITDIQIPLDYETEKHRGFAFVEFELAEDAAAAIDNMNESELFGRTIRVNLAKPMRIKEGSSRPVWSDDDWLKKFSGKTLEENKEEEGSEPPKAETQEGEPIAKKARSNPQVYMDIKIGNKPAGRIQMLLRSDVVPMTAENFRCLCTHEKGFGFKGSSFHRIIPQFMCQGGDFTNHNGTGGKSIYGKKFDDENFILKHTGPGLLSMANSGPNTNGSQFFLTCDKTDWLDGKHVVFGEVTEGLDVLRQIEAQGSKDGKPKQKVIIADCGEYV
inactive: [1] 0.033 | [2] -0.023 | [3] 0.026 | [5] -0.04 | [4] -0.144

PDPK1 (UniProt O15530)
UniProt O15530, sequence (O15530 whole entry, looked up): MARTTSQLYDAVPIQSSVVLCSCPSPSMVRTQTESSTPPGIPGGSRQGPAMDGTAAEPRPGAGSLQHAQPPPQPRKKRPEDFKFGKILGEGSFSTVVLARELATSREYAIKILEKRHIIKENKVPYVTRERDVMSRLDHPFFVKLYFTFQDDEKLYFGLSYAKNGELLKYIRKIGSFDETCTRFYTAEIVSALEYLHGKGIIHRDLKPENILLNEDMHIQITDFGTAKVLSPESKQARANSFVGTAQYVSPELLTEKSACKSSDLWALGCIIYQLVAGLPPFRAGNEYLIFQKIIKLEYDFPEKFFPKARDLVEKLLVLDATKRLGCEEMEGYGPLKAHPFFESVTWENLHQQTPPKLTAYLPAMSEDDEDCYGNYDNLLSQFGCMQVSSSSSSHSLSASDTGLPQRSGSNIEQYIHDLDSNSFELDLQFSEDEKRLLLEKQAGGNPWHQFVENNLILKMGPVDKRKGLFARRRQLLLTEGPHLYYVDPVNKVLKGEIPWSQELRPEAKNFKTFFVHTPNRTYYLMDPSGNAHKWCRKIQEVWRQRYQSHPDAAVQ
inactive: [2] 0 | [3] -0.035 | [5] 0.022 | [4] -0.069

PLXND1 (UniProt Q9Y4D7)
UniProt Q9Y4D7, sequence (Q9Y4D7 whole entry, looked up): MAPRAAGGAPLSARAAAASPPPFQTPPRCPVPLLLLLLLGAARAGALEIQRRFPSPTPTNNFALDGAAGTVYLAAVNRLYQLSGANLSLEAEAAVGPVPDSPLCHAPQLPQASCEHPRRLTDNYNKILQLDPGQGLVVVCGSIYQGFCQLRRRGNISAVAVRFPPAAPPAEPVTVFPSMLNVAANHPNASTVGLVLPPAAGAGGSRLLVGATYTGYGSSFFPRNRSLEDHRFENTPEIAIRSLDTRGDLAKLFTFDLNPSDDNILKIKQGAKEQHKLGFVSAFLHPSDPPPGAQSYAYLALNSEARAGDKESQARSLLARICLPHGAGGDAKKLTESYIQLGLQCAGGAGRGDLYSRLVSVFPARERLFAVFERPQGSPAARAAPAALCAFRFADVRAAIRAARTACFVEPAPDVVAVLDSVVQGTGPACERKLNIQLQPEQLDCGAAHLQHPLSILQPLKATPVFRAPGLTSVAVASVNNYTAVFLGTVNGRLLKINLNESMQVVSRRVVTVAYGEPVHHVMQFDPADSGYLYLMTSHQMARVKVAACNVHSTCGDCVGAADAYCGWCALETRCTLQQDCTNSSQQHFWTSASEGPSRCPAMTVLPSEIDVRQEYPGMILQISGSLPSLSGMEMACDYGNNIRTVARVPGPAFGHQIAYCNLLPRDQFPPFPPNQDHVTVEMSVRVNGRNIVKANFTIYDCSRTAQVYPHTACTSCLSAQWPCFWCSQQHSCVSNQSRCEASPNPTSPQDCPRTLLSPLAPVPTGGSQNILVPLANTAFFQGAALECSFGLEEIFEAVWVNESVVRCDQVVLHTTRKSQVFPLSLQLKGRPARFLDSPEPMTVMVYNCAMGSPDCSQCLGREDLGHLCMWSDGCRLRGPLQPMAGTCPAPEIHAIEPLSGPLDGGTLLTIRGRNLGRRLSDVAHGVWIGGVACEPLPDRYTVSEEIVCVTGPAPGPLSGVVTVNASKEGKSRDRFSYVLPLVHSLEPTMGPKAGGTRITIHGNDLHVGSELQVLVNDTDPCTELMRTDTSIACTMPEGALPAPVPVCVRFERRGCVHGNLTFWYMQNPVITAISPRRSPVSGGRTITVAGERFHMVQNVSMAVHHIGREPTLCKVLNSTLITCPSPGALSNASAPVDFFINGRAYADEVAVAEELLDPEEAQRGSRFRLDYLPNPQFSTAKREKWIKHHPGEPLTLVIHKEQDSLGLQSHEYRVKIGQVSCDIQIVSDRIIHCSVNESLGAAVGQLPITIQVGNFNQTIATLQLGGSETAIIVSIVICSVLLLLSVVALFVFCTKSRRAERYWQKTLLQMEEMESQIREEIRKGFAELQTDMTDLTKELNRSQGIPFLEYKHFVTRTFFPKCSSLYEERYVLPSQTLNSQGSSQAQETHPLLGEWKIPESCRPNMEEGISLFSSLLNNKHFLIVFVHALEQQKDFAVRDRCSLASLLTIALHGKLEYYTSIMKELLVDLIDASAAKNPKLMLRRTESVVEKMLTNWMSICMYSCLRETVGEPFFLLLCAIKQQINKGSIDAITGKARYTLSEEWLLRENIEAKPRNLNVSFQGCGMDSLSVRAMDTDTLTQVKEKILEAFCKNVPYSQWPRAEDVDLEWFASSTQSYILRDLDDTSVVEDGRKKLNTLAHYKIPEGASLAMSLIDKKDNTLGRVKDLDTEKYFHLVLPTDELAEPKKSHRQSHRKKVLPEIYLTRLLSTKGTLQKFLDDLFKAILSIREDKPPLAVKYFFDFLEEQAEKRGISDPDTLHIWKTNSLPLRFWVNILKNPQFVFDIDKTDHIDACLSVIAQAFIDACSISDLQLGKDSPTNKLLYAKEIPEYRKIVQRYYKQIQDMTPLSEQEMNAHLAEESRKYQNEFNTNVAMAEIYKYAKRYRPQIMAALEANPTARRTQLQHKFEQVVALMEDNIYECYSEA
inactive: [1] -0.039 | [2] 0.082 | [5] 0.029

PPP1R11 (UniProt O60927)
UniProt O60927, sequence (O60927 whole entry, looked up): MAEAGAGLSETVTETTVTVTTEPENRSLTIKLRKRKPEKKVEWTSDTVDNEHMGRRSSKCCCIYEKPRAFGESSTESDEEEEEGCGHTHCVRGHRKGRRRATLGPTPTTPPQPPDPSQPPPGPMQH
inactive: [1] -0.025 | [2] -0.095 | [5] 0.014 | [4] 0.001

PYCR2 (UniProt Q96C36)
UniProt Q96C36, sequence (Q96C36 whole entry, looked up): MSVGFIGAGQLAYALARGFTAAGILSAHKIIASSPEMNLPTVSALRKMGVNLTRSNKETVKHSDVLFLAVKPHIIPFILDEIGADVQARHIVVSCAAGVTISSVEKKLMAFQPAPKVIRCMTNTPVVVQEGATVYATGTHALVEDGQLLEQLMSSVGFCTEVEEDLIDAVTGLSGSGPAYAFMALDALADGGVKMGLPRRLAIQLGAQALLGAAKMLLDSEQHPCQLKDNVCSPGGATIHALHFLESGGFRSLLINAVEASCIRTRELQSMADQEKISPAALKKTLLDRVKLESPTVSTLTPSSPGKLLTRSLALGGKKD
inactive: [1] 0.007 | [2] 0.036 | [3] 0.013 | [5] 0.004 | [4] -0.054

PRR4 (UniProt Q16378)
inactive: [3] -0.076 | [4] -0.269

NA (UniProt Q4G0T1)
inactive: [5] -0.027 | [4] -0.025

PDE4DIP (UniProt E9PS60)
inactive: [3] 0.074 | [5] -0.12 | [4] -0.257

PIK3C3 (UniProt Q8NEB9)
UniProt Q8NEB9, sequence (Q8NEB9 whole entry, looked up): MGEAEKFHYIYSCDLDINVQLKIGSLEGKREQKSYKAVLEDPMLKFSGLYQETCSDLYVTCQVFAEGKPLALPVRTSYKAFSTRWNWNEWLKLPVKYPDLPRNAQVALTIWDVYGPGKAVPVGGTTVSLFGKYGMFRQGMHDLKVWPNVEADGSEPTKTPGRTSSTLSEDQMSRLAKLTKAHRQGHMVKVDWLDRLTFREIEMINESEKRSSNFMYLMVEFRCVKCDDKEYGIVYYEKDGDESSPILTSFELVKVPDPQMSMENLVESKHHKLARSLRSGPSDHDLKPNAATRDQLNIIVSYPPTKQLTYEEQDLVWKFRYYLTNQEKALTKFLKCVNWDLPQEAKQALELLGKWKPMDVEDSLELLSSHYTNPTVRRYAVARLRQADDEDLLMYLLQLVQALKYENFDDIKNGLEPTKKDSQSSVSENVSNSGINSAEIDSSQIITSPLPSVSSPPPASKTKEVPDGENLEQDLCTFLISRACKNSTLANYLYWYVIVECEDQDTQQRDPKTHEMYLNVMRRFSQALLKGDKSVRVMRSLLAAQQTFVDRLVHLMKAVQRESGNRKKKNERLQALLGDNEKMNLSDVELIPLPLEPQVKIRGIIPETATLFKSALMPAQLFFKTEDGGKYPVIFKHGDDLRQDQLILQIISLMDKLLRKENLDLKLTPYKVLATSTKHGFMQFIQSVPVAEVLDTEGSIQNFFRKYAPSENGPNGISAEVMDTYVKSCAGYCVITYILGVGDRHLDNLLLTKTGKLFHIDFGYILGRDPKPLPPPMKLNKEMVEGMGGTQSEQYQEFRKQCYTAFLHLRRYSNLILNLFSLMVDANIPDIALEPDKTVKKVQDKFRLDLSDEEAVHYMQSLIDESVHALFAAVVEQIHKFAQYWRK
inactive: [1] -0.041 | [2] -0.032 | [3] -0.036 | [5] -0.014 | [4] -0.114

PYGO2 (UniProt Q9BRQ0)
inactive: [1] 0.064 | [2] 0.031 | [5] 0.024 | [4] 0.011
